Columns and labels:
Experiment in all cases: log2 ratio of Biotin-Ahx-Ub-VS probe labelling (fragment/DMSO); higher = less target engagement (more negative = stronger competition), active = hit call of the paper (q ≤ 0.05, log2 ratio ≤ -1)
Conditions in all cases: compound concentration: 200 uM; treatment time: 3 h
[1] = molecular target: T1, USP19 (UniProt O94966)
T1 sequence (whole entry): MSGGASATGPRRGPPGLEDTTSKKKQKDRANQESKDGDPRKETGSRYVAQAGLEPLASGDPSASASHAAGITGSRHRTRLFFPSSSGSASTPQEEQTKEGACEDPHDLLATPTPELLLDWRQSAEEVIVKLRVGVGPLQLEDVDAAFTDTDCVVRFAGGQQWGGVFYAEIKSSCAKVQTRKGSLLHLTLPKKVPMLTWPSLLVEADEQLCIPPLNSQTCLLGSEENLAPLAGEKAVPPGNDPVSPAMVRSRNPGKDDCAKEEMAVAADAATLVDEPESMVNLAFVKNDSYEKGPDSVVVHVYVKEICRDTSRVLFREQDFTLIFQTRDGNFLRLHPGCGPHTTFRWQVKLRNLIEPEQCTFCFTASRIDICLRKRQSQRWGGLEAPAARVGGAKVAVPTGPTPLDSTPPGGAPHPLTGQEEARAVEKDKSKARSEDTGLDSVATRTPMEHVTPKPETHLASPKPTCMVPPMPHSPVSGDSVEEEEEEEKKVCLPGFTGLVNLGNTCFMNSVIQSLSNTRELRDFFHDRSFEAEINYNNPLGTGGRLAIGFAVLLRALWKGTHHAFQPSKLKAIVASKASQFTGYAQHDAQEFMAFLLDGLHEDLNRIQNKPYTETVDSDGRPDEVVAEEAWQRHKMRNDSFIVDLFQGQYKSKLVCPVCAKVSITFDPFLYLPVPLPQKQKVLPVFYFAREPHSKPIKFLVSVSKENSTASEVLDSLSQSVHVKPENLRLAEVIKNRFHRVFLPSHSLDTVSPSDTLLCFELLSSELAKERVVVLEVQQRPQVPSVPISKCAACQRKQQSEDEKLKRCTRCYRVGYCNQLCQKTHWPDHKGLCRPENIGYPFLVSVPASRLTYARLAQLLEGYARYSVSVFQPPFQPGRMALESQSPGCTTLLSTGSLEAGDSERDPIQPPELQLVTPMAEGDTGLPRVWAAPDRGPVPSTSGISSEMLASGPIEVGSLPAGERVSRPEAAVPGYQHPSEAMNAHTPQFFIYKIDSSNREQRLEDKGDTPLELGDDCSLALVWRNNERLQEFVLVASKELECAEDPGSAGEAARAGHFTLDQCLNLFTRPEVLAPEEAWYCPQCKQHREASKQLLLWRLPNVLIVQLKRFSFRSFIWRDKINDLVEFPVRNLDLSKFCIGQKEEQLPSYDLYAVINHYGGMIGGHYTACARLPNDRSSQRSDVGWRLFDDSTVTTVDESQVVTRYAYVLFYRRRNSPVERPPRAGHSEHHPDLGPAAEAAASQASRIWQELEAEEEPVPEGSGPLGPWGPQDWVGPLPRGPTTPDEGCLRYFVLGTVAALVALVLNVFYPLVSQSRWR
Procedure, shortened: (§1)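 The table lists average log2 ratios of fragment over vehicle, from an unpaired t-test on global-median-normalised Spectronaut label-free quantities. Proteins with ≥2 unique peptides were used. Samples were HEK293T lysate (495 µg) treated in triplicate with fragment at 200 µM or vehicle for 3 h, then with Biotin-Ahx-Ub-VS (0.5 µM final) for 1 h, with labelled DUBs NeutrAvidin-enriched and run by diaPASEF LC-MS/MS.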

[2] = molecular target: T2, USP22 (UniProt Q9UPT9)
T2 sequence (whole entry): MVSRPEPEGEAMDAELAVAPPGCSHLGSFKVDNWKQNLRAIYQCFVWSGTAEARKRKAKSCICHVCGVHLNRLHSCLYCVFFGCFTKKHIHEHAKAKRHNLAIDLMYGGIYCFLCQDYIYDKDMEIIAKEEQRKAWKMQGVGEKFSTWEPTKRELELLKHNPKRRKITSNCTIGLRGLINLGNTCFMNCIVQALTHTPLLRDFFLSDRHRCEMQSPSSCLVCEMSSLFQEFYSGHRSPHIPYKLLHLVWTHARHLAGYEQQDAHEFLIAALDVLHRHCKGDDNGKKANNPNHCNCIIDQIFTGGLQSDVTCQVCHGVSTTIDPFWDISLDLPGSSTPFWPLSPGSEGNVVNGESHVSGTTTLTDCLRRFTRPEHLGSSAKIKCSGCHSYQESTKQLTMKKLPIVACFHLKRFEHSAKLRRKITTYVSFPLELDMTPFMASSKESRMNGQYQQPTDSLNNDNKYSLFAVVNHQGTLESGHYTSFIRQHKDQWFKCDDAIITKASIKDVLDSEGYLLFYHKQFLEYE
Procedure, shortened: as §1

[3] = molecular target: USP24 (UniProt Q9UPU5)
Chain of USP24 (Q9UPU5 whole entry): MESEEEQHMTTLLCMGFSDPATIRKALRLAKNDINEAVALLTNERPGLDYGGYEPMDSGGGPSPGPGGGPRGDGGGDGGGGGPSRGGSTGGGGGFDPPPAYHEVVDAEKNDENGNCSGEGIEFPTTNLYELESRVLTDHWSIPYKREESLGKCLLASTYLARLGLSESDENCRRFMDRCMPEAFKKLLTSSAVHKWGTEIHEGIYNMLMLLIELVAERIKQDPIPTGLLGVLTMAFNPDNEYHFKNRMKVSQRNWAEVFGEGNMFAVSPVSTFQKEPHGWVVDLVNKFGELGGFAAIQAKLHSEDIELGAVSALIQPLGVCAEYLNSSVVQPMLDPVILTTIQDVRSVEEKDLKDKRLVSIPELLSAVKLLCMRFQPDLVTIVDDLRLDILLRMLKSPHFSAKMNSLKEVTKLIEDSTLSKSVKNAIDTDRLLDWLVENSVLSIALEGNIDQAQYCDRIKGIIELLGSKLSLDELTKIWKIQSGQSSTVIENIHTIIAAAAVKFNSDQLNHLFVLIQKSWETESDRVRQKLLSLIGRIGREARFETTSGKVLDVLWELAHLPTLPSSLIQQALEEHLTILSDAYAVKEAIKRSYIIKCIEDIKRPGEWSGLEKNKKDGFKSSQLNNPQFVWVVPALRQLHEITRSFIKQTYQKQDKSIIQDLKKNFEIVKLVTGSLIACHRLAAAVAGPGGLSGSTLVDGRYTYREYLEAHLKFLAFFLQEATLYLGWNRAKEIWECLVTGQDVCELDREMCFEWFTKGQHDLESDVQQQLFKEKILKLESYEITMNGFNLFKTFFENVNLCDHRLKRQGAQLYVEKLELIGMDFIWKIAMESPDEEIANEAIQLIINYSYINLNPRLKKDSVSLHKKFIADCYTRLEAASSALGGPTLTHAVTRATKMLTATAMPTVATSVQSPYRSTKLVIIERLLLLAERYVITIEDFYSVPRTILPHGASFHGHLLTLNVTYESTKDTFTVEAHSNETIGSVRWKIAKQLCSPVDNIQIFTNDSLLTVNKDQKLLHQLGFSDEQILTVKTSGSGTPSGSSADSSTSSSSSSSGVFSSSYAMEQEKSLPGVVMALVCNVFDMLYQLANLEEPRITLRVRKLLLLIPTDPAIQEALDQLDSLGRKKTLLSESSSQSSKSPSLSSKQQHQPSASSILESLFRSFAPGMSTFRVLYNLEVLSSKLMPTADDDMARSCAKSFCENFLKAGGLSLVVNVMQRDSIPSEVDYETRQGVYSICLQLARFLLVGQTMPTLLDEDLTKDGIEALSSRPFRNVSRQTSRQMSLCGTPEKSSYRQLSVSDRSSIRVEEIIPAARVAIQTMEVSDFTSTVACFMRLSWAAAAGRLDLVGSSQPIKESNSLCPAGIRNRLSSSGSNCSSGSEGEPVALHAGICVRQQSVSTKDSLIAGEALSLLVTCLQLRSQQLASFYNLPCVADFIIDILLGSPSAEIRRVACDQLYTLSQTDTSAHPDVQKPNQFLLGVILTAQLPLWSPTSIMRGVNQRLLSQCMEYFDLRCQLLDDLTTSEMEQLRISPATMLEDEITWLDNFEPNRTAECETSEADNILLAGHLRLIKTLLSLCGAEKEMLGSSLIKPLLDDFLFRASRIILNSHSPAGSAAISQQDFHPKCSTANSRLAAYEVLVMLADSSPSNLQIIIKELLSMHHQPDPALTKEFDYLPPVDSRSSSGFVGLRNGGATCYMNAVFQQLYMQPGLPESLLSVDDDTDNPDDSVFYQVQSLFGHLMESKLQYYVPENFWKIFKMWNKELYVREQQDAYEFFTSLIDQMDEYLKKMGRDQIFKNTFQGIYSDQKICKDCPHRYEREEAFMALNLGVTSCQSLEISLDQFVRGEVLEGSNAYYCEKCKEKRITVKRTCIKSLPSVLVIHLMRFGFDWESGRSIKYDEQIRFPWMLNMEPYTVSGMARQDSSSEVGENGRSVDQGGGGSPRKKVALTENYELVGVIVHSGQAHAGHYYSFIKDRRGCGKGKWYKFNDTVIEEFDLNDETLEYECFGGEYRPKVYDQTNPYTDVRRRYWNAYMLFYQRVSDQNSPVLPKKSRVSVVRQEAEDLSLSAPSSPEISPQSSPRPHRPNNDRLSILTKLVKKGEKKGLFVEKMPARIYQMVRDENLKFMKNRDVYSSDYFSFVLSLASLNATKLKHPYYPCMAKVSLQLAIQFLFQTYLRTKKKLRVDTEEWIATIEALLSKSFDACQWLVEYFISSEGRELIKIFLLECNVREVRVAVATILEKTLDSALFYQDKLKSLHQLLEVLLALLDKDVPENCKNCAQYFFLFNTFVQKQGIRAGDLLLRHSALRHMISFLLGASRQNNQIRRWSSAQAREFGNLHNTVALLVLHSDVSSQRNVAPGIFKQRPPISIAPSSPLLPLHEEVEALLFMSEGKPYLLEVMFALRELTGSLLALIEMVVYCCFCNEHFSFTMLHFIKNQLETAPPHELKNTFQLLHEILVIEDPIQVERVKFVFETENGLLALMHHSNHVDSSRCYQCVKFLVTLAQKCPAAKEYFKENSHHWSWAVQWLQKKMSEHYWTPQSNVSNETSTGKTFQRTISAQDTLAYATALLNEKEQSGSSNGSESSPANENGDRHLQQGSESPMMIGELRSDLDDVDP
Procedure, shortened: as §1

[4] = molecular target: T3, USP25 (UniProt Q9UHP3)
T3 sequence (whole entry): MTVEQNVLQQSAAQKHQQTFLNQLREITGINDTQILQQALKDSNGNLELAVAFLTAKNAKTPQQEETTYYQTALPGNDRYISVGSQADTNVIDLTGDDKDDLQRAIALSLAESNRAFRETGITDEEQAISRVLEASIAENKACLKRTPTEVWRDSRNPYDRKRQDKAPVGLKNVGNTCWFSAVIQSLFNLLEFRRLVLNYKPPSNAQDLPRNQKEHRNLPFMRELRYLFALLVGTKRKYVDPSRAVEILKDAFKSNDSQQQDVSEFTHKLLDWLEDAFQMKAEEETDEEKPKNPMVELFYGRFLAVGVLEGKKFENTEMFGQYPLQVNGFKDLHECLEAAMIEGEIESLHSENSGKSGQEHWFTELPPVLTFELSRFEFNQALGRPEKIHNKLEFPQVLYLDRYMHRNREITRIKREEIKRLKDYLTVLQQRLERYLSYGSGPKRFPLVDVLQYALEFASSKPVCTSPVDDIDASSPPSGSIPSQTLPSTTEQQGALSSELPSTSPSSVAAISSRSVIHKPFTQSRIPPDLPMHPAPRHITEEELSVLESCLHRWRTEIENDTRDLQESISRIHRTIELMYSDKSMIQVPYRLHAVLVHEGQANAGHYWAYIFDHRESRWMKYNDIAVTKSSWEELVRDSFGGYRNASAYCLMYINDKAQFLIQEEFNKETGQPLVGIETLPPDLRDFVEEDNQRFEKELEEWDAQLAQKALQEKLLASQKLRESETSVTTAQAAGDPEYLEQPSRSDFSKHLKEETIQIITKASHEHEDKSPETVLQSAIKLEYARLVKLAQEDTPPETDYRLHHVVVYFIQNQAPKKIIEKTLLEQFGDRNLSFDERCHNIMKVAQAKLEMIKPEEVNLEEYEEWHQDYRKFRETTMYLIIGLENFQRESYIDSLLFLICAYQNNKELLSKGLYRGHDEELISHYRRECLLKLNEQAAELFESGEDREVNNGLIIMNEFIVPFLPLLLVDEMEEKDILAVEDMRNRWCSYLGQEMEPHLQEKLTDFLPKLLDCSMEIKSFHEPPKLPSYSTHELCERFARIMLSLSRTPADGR
Procedure, shortened: as §1

[5] = molecular target: T4, USP28 (UniProt Q96RU2)
T4 sequence (whole entry): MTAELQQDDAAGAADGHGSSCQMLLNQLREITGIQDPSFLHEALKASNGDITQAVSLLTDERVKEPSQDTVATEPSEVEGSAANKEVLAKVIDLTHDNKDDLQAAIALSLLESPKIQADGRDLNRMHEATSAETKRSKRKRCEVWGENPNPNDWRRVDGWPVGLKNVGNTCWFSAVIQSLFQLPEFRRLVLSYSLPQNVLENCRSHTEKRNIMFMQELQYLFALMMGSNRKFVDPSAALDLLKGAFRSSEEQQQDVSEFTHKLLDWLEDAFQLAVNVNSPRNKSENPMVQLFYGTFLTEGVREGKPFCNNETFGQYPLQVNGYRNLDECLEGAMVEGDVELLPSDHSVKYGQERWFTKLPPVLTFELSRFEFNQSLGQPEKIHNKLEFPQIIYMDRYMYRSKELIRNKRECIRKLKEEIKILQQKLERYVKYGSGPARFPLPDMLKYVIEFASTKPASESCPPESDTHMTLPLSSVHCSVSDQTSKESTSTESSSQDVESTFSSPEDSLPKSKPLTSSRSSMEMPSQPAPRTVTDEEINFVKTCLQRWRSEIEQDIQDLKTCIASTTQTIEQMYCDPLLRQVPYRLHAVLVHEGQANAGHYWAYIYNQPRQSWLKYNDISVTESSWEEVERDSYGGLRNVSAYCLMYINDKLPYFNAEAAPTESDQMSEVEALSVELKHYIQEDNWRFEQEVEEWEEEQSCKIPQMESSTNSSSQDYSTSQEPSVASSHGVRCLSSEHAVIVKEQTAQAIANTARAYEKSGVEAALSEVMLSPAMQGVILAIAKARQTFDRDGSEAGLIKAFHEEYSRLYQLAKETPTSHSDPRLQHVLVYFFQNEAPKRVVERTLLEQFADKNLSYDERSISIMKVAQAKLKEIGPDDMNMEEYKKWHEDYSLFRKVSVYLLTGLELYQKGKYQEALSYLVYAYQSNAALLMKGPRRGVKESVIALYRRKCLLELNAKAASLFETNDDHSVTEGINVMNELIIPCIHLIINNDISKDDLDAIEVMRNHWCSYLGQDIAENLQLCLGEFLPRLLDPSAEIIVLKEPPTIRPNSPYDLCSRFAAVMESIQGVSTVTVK
Procedure, shortened: as §1

Measured: log2 ratio of Biotin-Ahx-Ub-VS probe labelling

O=C(CCl)NC(Cn1ccccc1=O)c1ccccc1 (stereo not given)
inactive: [1] -0.14 | [2] 0.298 | [3] -0.0705 | [4] -0.417 | [5] -0.211

— the supplement of paper PMC11732987, “Enantioselective OTUD7B fragment discovery through chemoproteomics screening and high-throughput optimisation” (Communications Chemistry, 2025)
